# Data taken from PubChem BioAssay AID1851 (National Center for Advancing Translational Sciences (NCATS), 2009).
# Values joined by “and” are separate entries in the source; they are usually repeats but may differ in a detail not shown here. Equal entries are not always repeated. About 5,100 (32%) of roughly 16,000 compounds were called active. Roughly 25% stayed inconclusive and do not appear here. Calls come from the whole dose curve; as a rule, active = well fitted curve in the direction sought with a large enough effect; inconclusive = small, poorly fitted or top-dose-only effect, or effect the other way; inactive = no such curve, though single readings can be large or run the other way. Some of the results follow.
# Target: Cytochrome P450 3A4 (Homo sapiens) (UniProt P08684)
# Sequence (P08684 whole entry, looked up): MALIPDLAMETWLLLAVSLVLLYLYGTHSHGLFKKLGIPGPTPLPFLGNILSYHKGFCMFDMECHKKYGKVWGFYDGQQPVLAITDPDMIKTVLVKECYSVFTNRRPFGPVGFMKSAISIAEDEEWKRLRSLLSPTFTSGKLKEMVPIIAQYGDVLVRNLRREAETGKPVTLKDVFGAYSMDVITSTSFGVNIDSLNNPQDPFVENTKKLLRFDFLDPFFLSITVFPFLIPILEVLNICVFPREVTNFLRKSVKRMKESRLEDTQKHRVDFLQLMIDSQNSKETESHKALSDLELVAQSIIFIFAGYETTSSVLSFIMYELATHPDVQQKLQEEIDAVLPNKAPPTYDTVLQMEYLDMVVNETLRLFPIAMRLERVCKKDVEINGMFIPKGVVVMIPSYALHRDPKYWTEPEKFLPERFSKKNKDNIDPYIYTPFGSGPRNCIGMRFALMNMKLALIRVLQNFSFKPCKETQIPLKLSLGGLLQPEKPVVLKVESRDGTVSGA
# Test: Cytochrome panel assay with activity outcomes
# Conditions: recombinant CYP, pro-luciferin dealkylation, luminescence, p450-cyp3a4; series mostly up to 57.1 µM
# % is set by controls: 0 for no effect and ±100 for the full control effect.
Compound,AC50,"activity, negative = inhibition"
CC(C)N1CCC(=NNC(=O)c2ccc(Br)o2)CC1,15.8 µM (active),
Cc1nnc(NC(=O)c2cccc(NC(=O)C(C)C)c2)s1,inactive,
O=C(CSCc1cccc(Br)c1)N/N=C/c1ccc2c(c1)OCO2,3.98 µM (active),
CN=C(N)/N=C(\N)Nc1cc2ccccc2c2ccccc12,,-14.5% [at 11.4 µM] (inactive)
CCC(C)C(NS(=O)(=O)c1ccc(C)cc1)C(=O)Oc1ccc2c3c(c(=O)oc2c1)CCC3 (configuration not stated),7.94 µM (active),
COc1ccc(-c2nsc3c(N4CCCCC4)ncnc23)cc1,inactive,
CN(C)CC/C=C1\c2ccccc2CSc2ccccc21,,-2.26% [at 25.6 µM] (inactive)
Cc1cc(NC(=O)CCCC(=O)OCC(F)(F)C(F)F)cc(C)c1C(=O)O,inactive,
CCc1ccc(C(=O)COC(=O)C(Cc2ccccc2)NC(=O)C2CCC(C)CC2)cc1 (configuration not stated),3.55 µM (active),
O=C(c1ccco1)N1CCC2(CCN(Cc3ccncc3)CC2)CC1,12.6 µM (active),
COCCn1c(=O)c(-c2cn(C)c3ccccc23)nc2cnc(Oc3cccc(Cl)c3)nc21,inactive,
Cc1cc(NCc2ccccn2)ccc1Br,12.6 µM (active),
COc1ccc(/C=C/c2ccncc2)cc1,1.58 µM (active),
O=C(O)Cc1nn(Cc2ccc(Br)cc2F)c(=O)c2ccccc12,inactive,
C[C@@H](C[C@H](N)C(=O)O)C(=O)O,,-6.03% [at 11.4 µM] (inactive)
O=C(O)c1ccccc1-c1ccc(/C=c2\sc3nc4cc(Br)cnc4n3c2=O)o1,inactive,
COc1ccc2c(c1)CCC1[C@@H]2CCC2(C)[C@@H](NCCCCCCN3C(=O)C=CC3=O)CC[C@@H]12 (some centres not stated),inactive,
NC1=C2NC=N[C@@H]2N(C/C=C\c2ccccc2)C=N1,,-17.9% [at 11.4 µM] (inactive)
Cc1ccc(NC(=O)CCC(=O)c2ccc(F)cc2)cc1Cl,12.6 µM (active),
Cc1cc2nc(SCCOC(=O)Nc3ccc(Cl)cc3)nc(C)c2cc1C,inactive,
Cc1ccc2nc(NC(=O)CSCC(=O)OCC(=O)c3ccc(Br)cc3)sc2c1,10 µM (active),
COc1ccc(N(C(=O)Cn2nnc3ccccc32)C2(C(=O)NC3CCCC3)CCCCC2)cc1,2 µM (active),
CCN(CC)CCOC(=O)c1ccc(N)cc1,inactive,
O=[N+]([O-])c1ccc(C2=Nn3c(nnc3-c3ccc(Cl)cc3)SC2)o1,,-12.1% [at 11.4 µM] (inactive)

Compound,AC50,"activity, negative = inhibition"
O=C(Nc1cccc(F)c1)N1CCCC2(CCN(C(=O)c3ccncc3)CC2)C1,6.31 µM (active),
CN(C)Cc1cc(C(F)(F)F)ccc1C(O)(c1ccccc1)c1ccccc1,0.794 µM (active),
O=C(O)CP(=O)(O)O,inactive,
COc1ccc(NC(=O)CSc2nc(C)c3c(c2C#N)CCCC3)cc1,17.8 µM (active),
CN1CCN(C(=O)C(C(=O)c2ccc(F)cc2)n2ccccc2=O)CC1 (configuration not stated),inactive,
CCC(=O)NCCNC(=O)c1c(SC)nsc1SC,inactive,
CN(C)C(=O)c1ccc(-c2cncnc2NC2CCNCC2)cc1,inactive,
O=C1CCCC2=C1C(c1ccc(Cl)cc1)C1C(=O)c3ccccc3C1=N2 (configuration not stated),14.1 µM (active),
COc1cccc(/C(O)=C2/C(=O)C(=O)N(c3cc(C)on3)C2c2cccs2)c1 (configuration not stated),28.2 µM (active),
CCc1nnc(NC(=O)CSc2ncnc3c2cnn3-c2ccc(OC)cc2)s1,inactive,
Cc1ccc2nc(C3CCCN(C(=S)Nc4ccccc4C)C3)[nH]c2c1 (configuration not stated),6.31 µM (active),
CCCCC(=O)NC(Nc1cc(C)ccn1)(C(=O)OCC)C(F)(F)F (configuration not stated),7.08 µM (active),
CN(C)/N=N\c1nc[nH]c1C(N)=O,inactive,
COc1ccc(-n2c(=O)c(-c3ccc(F)cc3)nc3cncnc32)cc1,inactive,
CN1CCN(c2ncnc3ccc(-c4ccccc4C#N)cc23)CC1,15.8 µM (active),
COc1cc(C)c(Br)cc1S(=O)(=O)NCc1ccccc1,inactive,
CC(C)(C)NC[C@@H](O)c1ccc(O)c(CO)n1,,2.12% [at 11.4 µM] (inactive)
CCC(Sc1nc(=O)cc(N)n1CCc1ccccc1)C(=O)Nc1ccccc1C#N (configuration not stated),0.1 µM (active),
Cc1cc(C)c2c(-n3cccc3)n[nH]c2n1,inactive,
Cc1cc2nc(CCN(C(=S)NCC(C)C)C3CCCC3)[nH]c2cc1C,17.8 µM (active),
O=C(CCC(=O)OCc1ccc(C(=O)Oc2ccccc2)cc1)Nc1cccc2ccccc12,inactive,
CCCCN1C(=O)CC(Sc2ccccc2C(=O)O)C1=O (configuration not stated),inactive,
O=C(c1ccncc1)N1CCC2(CCCN(Cc3ccncc3)C2)CC1,5.01 µM (active),
COc1cccc(N(CC(=O)Nc2cccc(C(C)=O)c2)S(C)(=O)=O)c1,11.2 µM (active),

Compound,AC50,"activity, negative = inhibition"
O/N=C/c1ccccc1OCc1ccc(Cl)cc1,12.6 µM (active),
O=C(CNC(=O)/C(=C\c1ccccc1)NC(=O)c1ccc(Br)cc1)OCc1ccccc1,0.2 µM (active),
c1ccc(N2CCN(CCCOc3ccc4c(c3)OCO4)CC2)cc1,3.16 µM (active),
O=C(OCc1nnc(-c2ccccc2)o1)c1ccc2c(c1)OCCO2,20 µM (active),
O=C(N/N=C/C1C(c2ccccc2)C1(Cl)Cl)c1cccc(Br)c1 (configuration not stated),12.6 µM (active),
COc1cccc(-c2cc(NCc3cnc(C)cn3)ncn2)c1,25.1 µM (active),
CCOc1cc(C)ccc1OCc1nnc(SCC(=O)c2cccc([N+](=O)[O-])c2)n1CC,2.82 µM (active),
Cc1sc2nc(SCc3nc(-c4cccs4)no3)n(-c3ccccc3)c(=O)c2c1C,inactive,
O=C(c1ccccc1)c1ccc2nc(-c3ccc(NC(=O)c4ccccc4F)cc3)[nH]c2c1,inactive,
COc1ccc(CNc2ccnc(-c3ccccc3CN(C)C)n2)c(OC)c1,5.01 µM (active),
COc1ccccc1OCc1ccc(C(=O)N(C)C)o1,,4.32% [at 2.29 µM] (inactive)
O=c1nc(-c2ccccc2)cn[nH]1,inactive,
COc1ccc(-c2coc3cc(OC)cc(O)c3c2=O)cc1,inactive,
CC(=O)N(/N=C/c1cccc(C)c1)c1nc(-c2ccc(Br)cc2)cs1,inactive,
Cc1ccc(Nc2nc(Cl)nc(N(C)C#N)n2)cc1,11.2 µM (active),
O=C1c2ccccc2N[C@H](c2cc(Cl)cc(Cl)c2O)N1CCc1ccccn1,0.794 µM (active),
CN(C)c1ccc(-c2cncnc2NCc2cccnc2)cc1,0.631 µM (active),
CN(Cc1ccco1)c1ccnc(-c2cccnc2)n1,12.6 µM (active),
C[N+](C)(C)/N=C\c1ccc(O)c(O)c1,,-21.1% [at 11.4 µM] (inactive)
N=c1sccn1CC(=O)Nc1cccc(Oc2ccccc2)c1,,-7.61% [at 11.4 µM] (inactive)
CCOc1ncnc2c1oc1nc(CC(C)C)c3c(c12)CC(C)(C)OC3,inactive,
N#Cc1ccc(Oc2nc(C(N)=O)cc(-c3ccccc3)n2)cc1,inactive,
CC(=O)N=c1sccn1CC(=O)c1ccc([N+](=O)[O-])cc1,4.47 µM (active),
CCN1CCN(S(=O)(=O)c2ccc(Cl)c(C(=O)Nc3nnc(CC(C)C)s3)c2)CC1,14.1 µM (active),

Compound,AC50,"activity, negative = inhibition"
Cc1ccsc1/C=N/Nc1nc(Cl)c(Cl)cc1Cl,,-21% [at 2.29 µM] (inactive)
Clc1ccc(-c2nnc(-c3ccccc3)c(N3CCSCC3)n2)cc1,inactive,
O=C(O)c1ccccc1/C=N\N=C1c2ccccc2-c2ccccc21,,-13.2% [at 11.4 µM] (inactive)
Nc1ccc(S(=O)(=O)Nc2nccs2)cc1,,-15.7% [at 25.6 µM] (inactive)
c1cncc(-c2cncnc2NC2CCNCC2)c1,inactive,
COCC(=O)N1CCC2(CC1)CCN(C(=O)Nc1cccc(F)c1)CC2,inactive,
COC(=O)[C@]1(C)CCC(c2ccc(C)cc2)=C(CC(=O)O)C1,,-9.37% [at 11.4 µM] (inactive)
c1ccc2cc(-c3cc(-c4cc(-c5ccc6ccccc6c5)on4)no3)ccc2c1,,-8% [at 11.4 µM] (inactive)
Cc1cccc(Nc2ccccc2C(=O)OCC(=O)NCc2ccco2)c1C,15.8 µM (active),
Cc1ccc(-c2nnc(-c3ccccc3S(=O)(=O)Cc3ccc(Cl)cc3)o2)cc1,3.98 µM (active),
Cn1cc(C(=O)c2ccc(Cl)cc2Cl)cc1C(=O)O,inactive,
Cc1c(NCc2cc(Cl)ccc2O)c(=O)n(-c2ccccc2)n1C,14.1 µM (active),
CC(CP(=O)(O)O)NC(=O)Cc1ccccc1 (configuration not stated),inactive,
Cc1ccc(-c2nn(-c3ccccc3)cc2/C=N/NS(=O)(=O)c2ccccc2)cc1,,-20.9% [at 2.29 µM] (inactive)
CS(=O)(=O)N1CCC2(CCN(c3ccccc3)CC2)CC1,inactive,
Cc1ccc(NS(=O)(=O)c2cc(C(=O)N3CCc4ccccc4C3)ccc2Cl)cc1,1.26 µM (active),
Cc1c(NC(=O)CCCOc2ccccc2)cccc1[N+](=O)[O-],14.1 µM (active),
CCCCOc1ccc(OC(=O)c2cccnc2)cc1,inactive,
CCn1c(COc2ccc(OC)cc2)nc2ccccc21,1.26 µM (active),
CS(=O)(=O)N1CCC2(CC1)CN(C(=O)Nc1ccccc1)C2,inactive,
COc1ccccc1CNc1ccnc(-c2ccc3c(c2)OCO3)n1,1.58 µM (active),
CCOC(=O)c1ccc(Nc2nc(-c3cccnc3)nc3ccccc23)cc1,11.2 µM (active),
O=C(O)CCC(=O)N1CCOc2ccc(Cl)cc21,inactive,
O=C(OCCN1CCOCC1)C1(c2ccccc2)CCCCC1,3.16 µM (active) and 1.58 µM (active),

Compound,AC50,"activity, negative = inhibition"
Cc1[nH]nc(-c2ccc(OCc3cnn(-c4ccccc4)c3)cc2O)c1Oc1ccc(F)cc1,14.1 µM (active),
CCOC(=O)c1c(NC(=O)c2c(Br)cnn2C)c(C#N)nn1-c1ccccc1,inactive,
COc1cc(=O)n2c(n1)SCCC2,,-0.256% [at 2.29 µM] (inactive)
CCCCCCC(C)n1cc(C(C)=O)c(=O)[nH]c1=O (configuration not stated),,12.8% [at 2.29 µM] (inactive)
COc1ccc2c(c1)OC1=C(C(=O)CCC1)C2C1=C(O)CCCC1=O (configuration not stated),inactive,
CCCCCC(=O)Nc1cccc(-c2nc3ncccc3o2)c1,15.8 µM (active),
CCCS(=O)(=O)N1CCCC(C(=O)NCCCOC(C)C)C1 (configuration not stated),inactive,
COc1cccc(C2C3(C#N)C(N)=NC(OC)(OC)C23C#N)c1 (configuration not stated),,-16.8% [at 2.29 µM] (inactive)
Cc1ccccc1CSc1nnc(-c2cccs2)n1Cc1ccco1,4.47 µM (active),
COc1cccc(NC(=O)C2c3cc(OC)c(OC)cc3C(=O)N(C)C2c2cccnc2)c1 (configuration not stated),12.6 µM (active),
COc1ccc(CNc2ncnc3ccc(-c4ccccc4CN(C)C)cc23)c(OC)c1,7.94 µM (active),
CCCCCCCC/C=C\CCCCCCCC(=O)NCCc1ccc(O)c(O)c1,3.16 µM (active),
Cc1noc(C)c1C(=O)N1CCC[C@@]2(CCN(c3ccccc3)C2)C1,5.01 µM (active),
O=C(CN1C(=O)NC2(CCCC2)C1=O)NCCC1=CCCCC1,inactive,
CC(C)NC[C@H](O)c1ccc(NS(C)(=O)=O)cc1,inactive,
O=C(Nc1cccc(F)c1)N1CC[C@@]2(CCCN(S(=O)(=O)c3ccccc3)C2)C1,25.1 µM (active),
O=S(Cc1ccc(Br)cc1)Cc1nnc(SCc2ccc(Cl)cc2)n1-c1ccccc1 (configuration not stated),7.08 µM (active),
c1ncc(-c2ccc3c(c2)OCO3)c(NCCc2cnc[nH]2)n1,0.794 µM (active),
CC(C)Cn1c(-c2ccc(Cl)cc2)cnc1SCC(=O)N1CCOCC1,,-5.92% [at 2.29 µM] (inactive)
Cc1cc2cccc(C)c2nc1SCC(=O)N(C)c1nc(-c2ccccc2)cs1,inactive,
CCOC(=O)CC1NC(=O)c2ccccc21 (configuration not stated),inactive,
